Here are results for twelve compounds from PubChem BioAssay (NCI).

About 83,000 compounds went through this panel and 20% of them were active in at least one assay; those are over-represented in the sample as a whole.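 Assay: single dose, 48 h. Readout: percent growth (0 = no net growth; negative = cell death). Active: <10.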 The source made the active and inactive calls.

The subject of this assay is MALME-3M melanoma. Description: NCI-60 one-dose screen, 48 h (100 = growth as untreated, 0 = no growth, -100 = all killed). The following applies: 10 µM unless noted.
With `Cc1cccc(NC(=O)Nc2ccc(-c3ccc4c(c3)NC(=O)/C4=C\c3ccc[nH]3)cc2)c1`, the growth was 105% (inactive).

Take `Cc1cc2nc3c4cc(C=O)ccc4n(CCN(C)C)c3nc2cc1C`: the growth is -3.12% (active).

Regarding `c1ccc2c(-c3nccs3)c[nH]c2c1`, the growth was 99.1% (inactive).

As to `COc1cc(NC(C)CCCNC(=O)CCC(=O)NCCCNCCCCCCCCCCNCCCNC(=O)CCC(=O)NCCCC(C)Nc2cc(OC)cc3cccnc23)c2ncccc2c1` (configuration not stated), the growth is 38.9% [8 µM] (inactive).

As to `O=C1c2ccc3c4c(ccc(c24)C(=O)N1CCCNCc1ccccc1)C(=O)N(CCCNCc1ccccc1)C3=O`, the growth is -58.5% (active).

In the case of `COc1ccc(CNCCN2C(=O)c3ccc4c5c(ccc(c35)C2=O)C(=O)N(CCNCc2ccc(OC)c(OC)c2OC)C4=O)c(OC)c1OC`, the growth was -73% (active).

Turning to `CCN(CC)c1ccc(C(=O)c2ccccc2)cc1`, the growth was 95.3% (inactive).

On to `COc1cc2c(c(O)c1Cl)C(=O)c1c(O)cc(C[C@H](C)O)cc1[C@H]2[C@H]1c2cc(C[C@H](C)O)cc(O)c2C(=O)c2c1cc(OC)c(Cl)c2O`, for which the growth was -32.6% (active).

For the compound `Nc1c(C(=O)Nc2cccc3cnccc23)sc2nc3c(cc12)C(=O)CCC3`, the growth is 88.3% (inactive).

Take `O=C(CCN1CCCC1)Nc1ccc2c(Nc3ccc(F)cc3)c3ccccc3nc2c1`: the growth was -90.1% (active).

Take `COc1cc2c(cc1OC)C(=O)/C(=C/c1cc(C)c(O)c(C)c1)S2`: the growth is 71.7% (inactive).

As for `CCCCCN1C=C/C(=C\C(=O)N(C)c2ccc(Oc3ccccc3)cc2)c2ccccc21`, the growth is 83.7% (inactive).
